According to PubChem BioAssay:
A number with no mark means an inactive call. The rule behind the calls is not given here.

molecular target: Pantothenate synthetase (Mycobacterium tuberculosis (strain ATCC 25618 / H37Rv)) (UniProt P9WIL5); test: Recombinant Mtb pantothenate synthetase (PanC) inhibitors, coupled enzyme, confirmatory (AID 375); conditions: coupled enzyme assay; at 10 µM, active compounds read high;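 note: 0% = full reaction with vehicle and 100% = no enzyme background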
Sequence (P9WIL5 whole entry, looked up): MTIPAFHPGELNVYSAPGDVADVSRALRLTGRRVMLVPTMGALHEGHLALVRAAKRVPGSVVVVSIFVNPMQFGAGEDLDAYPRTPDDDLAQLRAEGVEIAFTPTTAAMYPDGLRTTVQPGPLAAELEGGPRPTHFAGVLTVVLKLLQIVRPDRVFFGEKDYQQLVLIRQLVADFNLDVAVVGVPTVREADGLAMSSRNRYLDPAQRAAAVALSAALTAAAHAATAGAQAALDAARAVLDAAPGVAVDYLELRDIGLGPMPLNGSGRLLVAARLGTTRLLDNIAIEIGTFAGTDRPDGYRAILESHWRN

Row | Compound | inhibition [%]
1 | CCOC(=O)c1c(C)[nH]c(C(=O)Cn2c(=O)oc3ccccc32)c1C | 4
2 | COc1ccc(Cn2c(=O)[nH]c3cc(C(=O)NCCCN4CCCC4)ccc3c2=O)cc1 | 5
3 | COc1cccc(NC(=O)C2CCCN(S(=O)(=O)c3cccc4cccnc34)C2)c1 (centres undefined) | 0
4 | O=C(O)CCCc1nc(-c2ccccc2)no1 | 0
5 | Cn1c(Cc2ccccc2)nnc1SCC(=O)c1ccc(Br)s1 | 0
6 | CCOC(=O)c1[nH]c(CSc2nnc(-c3ccncc3)n2CCOC)c(C(=O)OCC)c1C | 3
7 | CC(C)(C)NC(=O)COC(=O)c1ccc(O)cc1 | 0
8 | O=C(NC(=O)c1ccc(Cl)cc1)Nc1cc(N2CCCCC2)ncn1 | 0
9 | Cn1ccnc1SCCC#N | 7
10 | C[N+](C)(C)CCCCCCCCCC[N+](C)(C)C | 4
11 | c1csc(-c2nc3nc4ccccc4nc3n2Cc2ccc3c(c2)OCO3)c1 | 0
12 | Cc1ccc(-n2nnnc2SCC(=O)Nc2c(C)n(C)n(-c3ccccc3)c2=O)cc1 | 0
13 | Cc1cc(C(=O)N2CCN(C/C=C/c3ccccc3)CC2)no1 | 0
14 | CC1Cc2cc(/C(O)=C3/C(=O)C(=O)N(CCN4CCOCC4)C3c3cccc(O)c3)ccc2O1 (centres undefined) | 6
15 | O=C(O)c1cccc(NS(=O)(=O)c2ccc3nnn(O)c3c2)c1 | 0
16 | O=C(Cc1cccs1)Nc1ccccc1NC(=O)Cc1cccs1 | 0
17 | O=C(NC1CCc2ccccc21)C1CCN(S(=O)(=O)c2ccc(-n3cnnn3)cc2)CC1 (centres undefined) | 10
18 | O=C(CCC1COc2ccccc2O1)NCC1COc2ccccc2O1 (centres undefined) | 0
19 | O=C(NCc1cccs1)C1CCCN(c2ncccn2)C1 (centres undefined) | 0
20 | CN(c1ccccc1)S(=O)(=O)c1ccc(C(=O)OCC(=O)NCc2ccco2)cc1 | 5

Row | Compound | inhibition [%]
21 | Cc1csc(NC(=O)CSc2nsc(SCC(=O)Nc3nc(C)cs3)c2C#N)n1 | 2
22 | N#Cc1cc2ccccc2nc1SCC(=O)Nc1ccccc1N1CCOCC1 | 0
23 | CCCc1cc(N2CCCC2)n2nc(C)c(-c3ccccc3)c2n1 | 0
24 | CC1CCc2cc(F)cc3c(O)c(C(=O)NCC4CCCO4)c(=O)n1c23 (centres undefined) | 2
25 | O=C1CC(C2CCCO2)C(=O)N1Cc1ccccc1 (centres undefined) | 0
26 | COc1ccccc1N1CC(O)=C(c2nc3ccccc3c(=O)[nH]2)C1=N | 13
27 | FC(F)Oc1cccc2cccnc12 | 6
28 | CCCCOC(=O)c1[nH]c2c(c1C)C(=O)CC(c1cc(OC)c(OC)c(OC)c1)C2 (centres undefined) | 10
29 | CC(=O)N1CCC2(CC1)CC(=O)c1cc(OCC(=O)NCc3ccco3)ccc1O2 | 3
30 | COc1ccccc1N1CCN(C(=O)CN(Cc2ccc(Cl)cc2)S(C)(=O)=O)CC1 | 3
31 | CCOCCCNC(=O)C1CCCN(S(=O)(=O)CC)C1 (centres undefined) | 0
32 | COc1ccc(C(c2nnnn2C2CCCC2)N2CCC(C)CC2)c(OC)c1 (centres undefined) | 3
33 | CSc1nc2c(c(=O)n1C)SC(C)C2 (centres undefined) | 0
34 | CC1(C(=O)NC2CCCCC2)CCC(=O)N1Cc1cccs1 (centres undefined) | 0
35 | CCN(CC)C(=O)CSc1nc2ccc(NC(=O)CSc3nccn3C)cc2s1 | 7
36 | CCN1CCN(c2nc(-c3cccnc3)nc3ccccc23)CC1 | 0
37 | COc1ccccc1N1CCN(C(=O)N2CCOCC2)CC1 | 0
38 | CCSc1nnc(NC(=O)CCNS(=O)(=O)c2cc(Br)cnc2N)s1 | 3
39 | COc1ccc(Nc2nc(-c3sc(N)nc3C)cs2)cc1 | 3
